Inconclusive results are not listed. Calls follow the shape of the full dose curve.
Experiment: qHTS Assay for Lipid Storage Modulators (AID 1519)
Conditions: Drosophila S3 cells, BODIPY lipid droplet/cell ratio, laser cytometry; at 57.5 µM (top of the series); cells loaded with oleic acid
How it was run: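 Cells seeded at 5,000 per well were treated with compounds over a concentration series and loaded with oleic acid (400 uM, as added). Lipid droplet fluorescence (488 nm excitation, 500-530 nm channel) was read by laser-scanning cytometry and normalized to 20 uM Triacsin C.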
% is scaled to controls: 0 for no effect and ±100 for the full control effect.

Activity change, negative = inhibition, inactive:
O=C(Nc1cccc(F)c1)N1CCC2(CC1)CCN(C(=O)c1csnn1)CC2 5.59%
COC(=O)N1CCC2(CC1)CCN(c1ccccc1)CC2 0.493%
N#Cc1cccc(NC(=O)N2CCC3(CC2)CCN(C(=O)c2ccco2)CC3)c1 6.33%
O=C(c1cnccn1)N1CCC[C@@]2(CCN(c3ccncc3)C2)C1 3.16%
CS(=O)(=O)N1CCC2(CC1)CN(Cc1cc(C(F)(F)F)cc(C(F)(F)F)c1)C2 2.23%
Cn1cccc1C(=O)N1CCC[C@@]2(CCN(Cc3cc(C(F)(F)F)cc(C(F)(F)F)c3)C2)C1 -3.99%
N#Cc1ccc(CN2CCCC3(CCN(C(=O)c4cccc(F)c4)CC3)C2)cc1 2.12%
COc1ccc(NC(=O)N2CC3(CCN(C(C)=O)CC3)C2)cc1 3.83%
N#Cc1cccc(NC(=O)N2CCC3(CC2)CCN(C(=O)c2csnn2)CC3)c1 5.57%
COc1ccccc1CN1CCC2(CC1)CCN(C(C)=O)CC2 0.897%
Cc1noc(C)c1C(=O)N1CCC2(CCN(C(=O)Nc3ccccc3)CC2)CC1 3.9%
O=C(Oc1ccccc1)N1CCC2(CC1)CN(c1ccccc1)C2 1.33%
COC(=O)N1CCC[C@@]2(CCN(C(c3ccccc3)c3ccccc3)C2)C1 -5.11%
Cn1cccc1C(=O)N1CCC2(CC1)CCN(c1ccccc1)CC2 5.03%
CC(=O)N1CCC2(CC1)CN(c1ccccn1)C2 7.33%

— PubChem BioAssay (NCATS)
